These molecules were tested on CDK4-cyclinD1. Conditions: concentration: 1 μM, replicates: in singlicate; n = 1.
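Further: KINOMEscan kinase panel screen.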

Question: `Nc1nc(-c2nccs2)c(-c2ccnc3ccccc23)s1` [GW693542] was tested. Which “%Inh” value did it give?
Answer: 0%

Question: For `CC1=C(C(=O)Nc2cc3cn[nH]c3cc2F)C(c2ccc(C(F)(F)F)cc2)CC(=O)N1` (stereo not drawn) [GSK429286], which “%Inh” value is on record?
Answer: 0%

Question: For `Cc1cccc(-c2nc(Nc3ccc4[nH]ncc4c3)c3ccccc3n2)n1` [GW857175], which “%Inh” value is on record?
Answer: 23%

Question: How did the “%Inh” value turn out when `Cc1cc(NCC(c2ccccc2)c2ccccc2)nc(NCc2ccc(C(F)(F)F)cc2)n1` [GW497681] was run?
Answer: 0%

Question: For `CSc1nn2c(=O)cc(N3CCOCC3)nc2n1Cc1cccc(C(F)(F)F)c1C` [GSK2363608], which “%Inh” value is on record?
Answer: 0%

Question: Which “%Inh” value does the source give for `COC(=O)c1c(-c2ccccc2)c2cc(OC)ccc2c(=O)n1Cc1ccccc1` here?
Answer: 0%

Question: Which “%Inh” value does the source give for `Cn1ccc2ncnc(Oc3ccc(Nc4nc5ccccc5[nH]4)cc3)c21` here?
Answer: 0%

Question: `COc1cc(Nc2nccc(N3CCC(NC(=O)Nc4cc(C)ccc4C)C3)n2)cc(OC)c1OC` (stereo not drawn) [GSK1379762] was tested. Which “%Inh” value did it give?
Answer: 0%

Question: `O=C(Nc1ccccc1)Nc1cccc(Oc2ccc3nccn3n2)c1` was tested. Which “%Inh” value did it give?
Answer: 24%

Question: `Cl.O=C(Nc1cccc(-c2nn3ncccc3c2-c2ccnc(Nc3cccnc3)n2)c1)c1c(F)cccc1F` [GSK312879] was tested. Which “%Inh” value did it give?
Answer: 0%

Question: How did the “%Inh” value turn out when `CCn1c(-c2ccccn2)nc2cnccc21` [SB-736398] was run?
Answer: 0%

Question: How did the “%Inh” value turn out when `CC(C)(C)c1ccc(C(=O)Nc2cn3cc(Cl)ccc3n2)cc1` was run?
Answer: 11%

Question: `Cl.NC(=O)c1cccc(Nc2nccc(Nc3ccc(Oc4cccc(Cl)c4)c(Cl)c3)n2)c1` [GW659008] was tested. Which “%Inh” value did it give?
Answer: 0%

Question: Which “%Inh” value does the source give for `Cc1ccccc1-n1cnc2c(N)ncnc21` [SKF-97510] here?
Answer: 0%

Question: With `COc1ccc2nc(-c3cccc(C)n3)nc(Nc3ccncc3)c2c1` [GSK204919] as the molecule, how does the “%Inh” value read?
Answer: 0%

Question: With `Cc1nnc(-c2ccc3occ(-c4ccc(S(C)=O)cc4)c3c2)[nH]1` (stereo not drawn) as the molecule, how does the “%Inh” value read?
Answer: 0%

Question: For `Cc1cccc(-c2cc(Nc3ccncc3)c3ccccc3n2)n1` [GSK223675], which “%Inh” value is on record?
Answer: 0%

Question: For `Cc1csc(-c2nc(Nc3ccncc3)c3ccccc3n2)n1` [GW869640], which “%Inh” value is on record?
Answer: 11%

Question: For `Cn1ccc2ncnc(Oc3cccc(C(=O)Nc4ccccc4)c3)c21`, which “%Inh” value is on record?
Answer: 16%

Question: For `O=C(Nc1n[nH]c2cc(-c3cccc(F)c3F)ccc12)C1CC1` [SB-733894], which “%Inh” value is on record?
Answer: 0%

Question: `Cc1cc(-c2ccc3c(c2)CC[C@@H](N[C@@H](C)c2ccccc2)C3)cnc1N.Cl` [GW412617] was tested. Which “%Inh” value did it give?
Answer: 0%

Question: For `Cc1ccc(NC(=O)Nc2cccc(Cl)c2)cc1-c1ccc(C(=O)Nc2ccncc2)cc1` [GSK1398468], which “%Inh” value is on record?
Answer: 0%

Question: Which “%Inh” value does the source give for `CN(C)CCN(C)C(=O)c1cc(-c2ccncc2)c(-c2ccc(Cl)c(O)c2)o1.Cl.Cl` [SB-710397] here?
Answer: 23%

Question: `O=C(Nc1n[nH]c2nc(-c3nccs3)c(Br)cc12)C1CC1` [SB-742251] was tested. Which “%Inh” value did it give?
Answer: 65%

Question: How did the “%Inh” value turn out when `Cc1cccc(-c2nc(C)cc(Nc3ccncc3)n2)n1` [GSK257997] was run?
Answer: 0%

Question: `Cc1cccc(-c2nc(Nc3cccc(C(N)=O)c3)c3ccccc3n2)n1` [GW876019] was tested. Which “%Inh” value did it give?
Answer: 18%

Question: `COc1cc2ncnc(Nc3ccc4nc(-c5ccccc5)[nH]c4c3)c2cc1OC.Cl` [GW282450] was tested. Which “%Inh” value did it give?
Answer: 0%

Question: For `CN1C(=O)C(Nc2ccc(Cl)c(C(=O)O)c2)=C(c2ccc(Cl)cc2)C1=O` [SB-404290], which “%Inh” value is on record?
Answer: 0%

Question: For `Cc1cccc(-c2nc(Nc3ccncc3)c3ccccc3n2)n1` [GW855857], which “%Inh” value is on record?
Answer: 13%

Question: Which “%Inh” value does the source give for `CCn1c(-c2cccnc2O)nc2cnccc21` [SB-736715] here?
Answer: 7%

Question: For `COc1ccccc1-c1ccc2c(NC(=O)C3CC3)n[nH]c2n1` [SB-711239], which “%Inh” value is on record?
Answer: 9%

Question: For `CS(=O)(=O)c1ccc(-c2nc3n(c2-c2ccncc2)CCC3)cc1` [SKF-105942], which “%Inh” value is on record?
Answer: 0%

Question: How did the “%Inh” value turn out when `CC(C)(C)c1ccc(C(=O)Nc2cn3cc(-c4cccnc4)ccc3n2)cc1` was run?
Answer: 29%

Question: Which “%Inh” value does the source give for `Cc1c(Cn2ccn3c(=O)cc(N4CCOCC4)nc23)cccc1C(F)(F)F` [GSK2289044] here?
Answer: 0%

Question: Which “%Inh” value does the source give for `O=C(O)COc1ncnc2cc(-c3ccc4[nH]ncc4c3)sc12` here?
Answer: 1%

These molecules were tested on CDK4-cyclinD3. Conditions: concentration: 1 μM, replicates: in singlicate; n = 1.

Question: With `Nc1nc(-c2nccs2)c(-c2ccnc3ccccc23)s1` [GW693542] as the molecule, how does the “%Inh” value read?
Answer: 0%

Question: How did the “%Inh” value turn out when `CC1=C(C(=O)Nc2cc3cn[nH]c3cc2F)C(c2ccc(C(F)(F)F)cc2)CC(=O)N1` (stereo not drawn) [GSK429286] was run?
Answer: 0%

Question: `Cc1cccc(-c2nc(Nc3ccc4[nH]ncc4c3)c3ccccc3n2)n1` [GW857175] was tested. Which “%Inh” value did it give?
Answer: 0%

Question: For `Cc1cc(NCC(c2ccccc2)c2ccccc2)nc(NCc2ccc(C(F)(F)F)cc2)n1` [GW497681], which “%Inh” value is on record?
Answer: 0%

Question: For `COC(=O)c1c(-c2ccccc2)c2cc(OC)ccc2c(=O)n1Cc1ccccc1`, which “%Inh” value is on record?
Answer: 0%

Question: `Cn1ccc2ncnc(Oc3ccc(Nc4nc5ccccc5[nH]4)cc3)c21` was tested. Which “%Inh” value did it give?
Answer: 0%

Question: `COc1cc(Nc2nccc(N3CCC(NC(=O)Nc4cc(C)ccc4C)C3)n2)cc(OC)c1OC` (stereo not drawn) [GSK1379762] was tested. Which “%Inh” value did it give?
Answer: 0%

Question: With `O=C(Nc1ccccc1)Nc1cccc(Oc2ccc3nccn3n2)c1` as the molecule, how does the “%Inh” value read?
Answer: 0%

Question: For `Cl.O=C(Nc1cccc(-c2nn3ncccc3c2-c2ccnc(Nc3cccnc3)n2)c1)c1c(F)cccc1F` [GSK312879], which “%Inh” value is on record?
Answer: 4%

Question: How did the “%Inh” value turn out when `CCn1c(-c2ccccn2)nc2cnccc21` [SB-736398] was run?
Answer: 3%

Question: Which “%Inh” value does the source give for `CC(C)(C)c1ccc(C(=O)Nc2cn3cc(Cl)ccc3n2)cc1` here?
Answer: 0%

Question: For `Cl.NC(=O)c1cccc(Nc2nccc(Nc3ccc(Oc4cccc(Cl)c4)c(Cl)c3)n2)c1` [GW659008], which “%Inh” value is on record?
Answer: 0%

Question: For `Cc1ccccc1-n1cnc2c(N)ncnc21` [SKF-97510], which “%Inh” value is on record?
Answer: 0%

Question: With `COc1ccc2nc(-c3cccc(C)n3)nc(Nc3ccncc3)c2c1` [GSK204919] as the molecule, how does the “%Inh” value read?
Answer: 0%

Question: With `Cc1nnc(-c2ccc3occ(-c4ccc(S(C)=O)cc4)c3c2)[nH]1` (stereo not drawn) as the molecule, how does the “%Inh” value read?
Answer: 2%

Question: How did the “%Inh” value turn out when `Cc1cccc(-c2cc(Nc3ccncc3)c3ccccc3n2)n1` [GSK223675] was run?
Answer: 9%

Question: With `Cc1csc(-c2nc(Nc3ccncc3)c3ccccc3n2)n1` [GW869640] as the molecule, how does the “%Inh” value read?
Answer: 1%

Question: How did the “%Inh” value turn out when `Cn1ccc2ncnc(Oc3cccc(C(=O)Nc4ccccc4)c3)c21` was run?
Answer: 0%

Question: Which “%Inh” value does the source give for `O=C(Nc1n[nH]c2cc(-c3cccc(F)c3F)ccc12)C1CC1` [SB-733894] here?
Answer: 30%

Question: Which “%Inh” value does the source give for `Cc1cc(-c2ccc3c(c2)CC[C@@H](N[C@@H](C)c2ccccc2)C3)cnc1N.Cl` [GW412617] here?
Answer: 0%

Question: How did the “%Inh” value turn out when `Cc1ccc(NC(=O)Nc2cccc(Cl)c2)cc1-c1ccc(C(=O)Nc2ccncc2)cc1` [GSK1398468] was run?
Answer: 11%

Question: For `CN(C)CCN(C)C(=O)c1cc(-c2ccncc2)c(-c2ccc(Cl)c(O)c2)o1.Cl.Cl` [SB-710397], which “%Inh” value is on record?
Answer: 9%

Question: For `O=C(Nc1n[nH]c2nc(-c3nccs3)c(Br)cc12)C1CC1` [SB-742251], which “%Inh” value is on record?
Answer: 25%

Question: For `Cc1cccc(-c2nc(C)cc(Nc3ccncc3)n2)n1` [GSK257997], which “%Inh” value is on record?
Answer: 0%

Question: With `Cc1cccc(-c2nc(Nc3cccc(C(N)=O)c3)c3ccccc3n2)n1` [GW876019] as the molecule, how does the “%Inh” value read?
Answer: 0%

Question: Which “%Inh” value does the source give for `COc1cc2ncnc(Nc3ccc4nc(-c5ccccc5)[nH]c4c3)c2cc1OC.Cl` [GW282450] here?
Answer: 0%

Question: With `CN1C(=O)C(Nc2ccc(Cl)c(C(=O)O)c2)=C(c2ccc(Cl)cc2)C1=O` [SB-404290] as the molecule, how does the “%Inh” value read?
Answer: 0%

Question: `Cc1cccc(-c2nc(Nc3ccncc3)c3ccccc3n2)n1` [GW855857] was tested. Which “%Inh” value did it give?
Answer: 0%

Question: With `CCn1c(-c2cccnc2O)nc2cnccc21` [SB-736715] as the molecule, how does the “%Inh” value read?
Answer: 0%

Question: For `COc1ccccc1-c1ccc2c(NC(=O)C3CC3)n[nH]c2n1` [SB-711239], which “%Inh” value is on record?
Answer: 0%

Question: How did the “%Inh” value turn out when `CS(=O)(=O)c1ccc(-c2nc3n(c2-c2ccncc2)CCC3)cc1` [SKF-105942] was run?
Answer: 6%

Question: For `CC(C)(C)c1ccc(C(=O)Nc2cn3cc(-c4cccnc4)ccc3n2)cc1`, which “%Inh” value is on record?
Answer: 0%

Question: For `Cc1c(Cn2ccn3c(=O)cc(N4CCOCC4)nc23)cccc1C(F)(F)F` [GSK2289044], which “%Inh” value is on record?
Answer: 0%

Question: Which “%Inh” value does the source give for `O=C(O)COc1ncnc2cc(-c3ccc4[nH]ncc4c3)sc12` here?
Answer: 0%

Source: paper PMC5540273 (PLoS ONE, 2017)
